The OligoGym collection

Target: TMEM90B
Assay: pooled miR-30 sensor sort-seq; sequence = guide strand
Details: shRNA
Further: reference of the scale not given here.

Sequence	sensor-assay potency score (higher = more potent)
TAGAGGATGATGTTGGGCCGGT	-0.523
TTCATCTGGTAACTTAAGCAGC	-0.817
TCGATGAAGGTGGTCTCGCAGC	-1.08
TTGTATATTGCTAATGCGGTGG	-0.114
TGTGTCGCTTGAGTAGTCGCTC	0.302
TTAATTAAACCATTCCTCTTGC	0.249
TATTTCTCAGCATTCATCTGGT	0.677
TCACTCTCTGTGTCGCTTGAGT	-1.01
TTATTTCTCAGCATTCATCTGG	0.827
ATCATTTGTACTGTACAGCATC	-1.17
TTTCTCAGCATTCATCTGGTAA	-0.53
TTGAGTAGTCGCTCTCCAGCTC	-0.0875

Target: TMOD3
Assay: as above
Details: shRNA

Sequence	sensor-assay potency score (higher = more potent)
TTTCATTATCTCTTAACGCATC	-0.758
TAACGCATCAATCAGTGCCAGA	-1.33
TATAGCATTAGCTGCTCTGGTT	-0.335
TTTTTGTTATAGCATTAGCTGC	-1.37
TTACAGAACTTTGTATTCGTTA	0.0652
TTACAATTTGATAACAACTAAA	-1.42
TAGTTCTCTTCAAACTCTCTTC	-0.63
TAGGGCACATAGTCTTCCCTGT	-0.185
TTATATTACAGAACTTTGTATT	-0.879
TTTTCTTCTGTAAAAGTCTGTA	-0.198
TTTTTCTTCTGTAAAAGTCTGT	0.6
TTCAACAAGATGAGCATCGTTT	-0.31

Target: TNFAIP2
Assay: as above
Details: shRNA

Sequence	sensor-assay potency score (higher = more potent)
TCAATCTTGATGGCACTGGGGT	-0.553
TATCTGTGAGCCCAAGTCCAGC	-1.63
TATCAAACACGCTAACTCCTAC	-0.68
TCGGACATGTAAACAAACCAAG	-1.46
TAGCTCCAGAGCTCGGTCCATC	-1.52
TCAACATACATACAAAAGCAGT	-1.49
TTCTGCTCCATGGACATCCGGA	-0.115
TTTCTCTTCCAGTTCTGTCTTC	-0.182
TATCGTTTACAAAGAGTCCTTG	-0.0149
TTCTGTCTTCCATTCCACCATT	-1.13
TTGGCAATAACATTGGCCCTGT	-0.0405
TAATTCGTCAGCTGCTTGCCTC	-0.825
